# According to PubChem BioAssay AID463173 (ICCB-Longwood Screening Facility, Harvard Medical School, 2010):
# Among all 52,000 compounds or so, about 4,300 (8.3%) were called active. This is one part of a sample in which actives are shown more often than they occur. Values without a mark were called inactive. Rule as the data show it: active = survival mostly below about 52% (no sharp cut-off); inactive = mostly above about 56%.
# System: DeltatarO mutant
# Experiment: growth inhibition of S. aureus wild type versus tarO mutant, primary screen, teichoic acid synthesis inhibitors, RN4220, OD600 (AID 463173)
# Details: OD600, 18 h, active compounds read low, screened at 18.75 µg/mL (by protocol)
row,SMILES,survival
1,NS(=O)(=O)c1ccc(CCNC(=O)C2CCN(c3ncnc4c3nc3n4CCCCC3)CC2)cc1,83%
2,Cc1ccc(-c2cnc(NCc3ccc(C(F)(F)F)cc3)n2C)cc1,-5% (active)
3,CC(=O)Nc1n[nH]c(-c2ccc(C)cc2)c1C,94%
4,Cc1nc(-c2ccc(S(=O)(=O)N(C)Cc3ccccc3)cc2)co1,95%
5,C=C(C)CSc1nc2sc3c(c2c(=O)n1CCCC)CCCC3,-3% (active)
6,Cc1cccc(CNC(=O)CS(=O)(=O)c2cccc3nsnc23)c1,78%
7,CCOc1ccccc1N1CC(c2nc3ccccc3n2CCOc2ccccc2OC)CC1=O (stereo not drawn),95%
8,COc1ccc(NC(=O)C2Cc3ccccc3CN2S(=O)(=O)c2ccccc2)cc1OC (stereo not drawn),94%
9,CCOC(=O)c1c(NC(=O)CS(=O)(=O)c2ccc(Cl)cc2)sc2c1CCCC2,77%
10,Cc1cccc(C(=O)Nc2c3c(nn2-c2ccc(Cl)cc2)CS(=O)(=O)C3)c1,74%
11,CCOc1ccc2nc(N3CCCC(C(=O)NCCc4ccc(SC)cc4)C3)sc2c1 (stereo not drawn),91%
12,CCOc1cccc2cc(-c3nc(-c4ccc(Cl)cc4)c(C)s3)c(=O)oc12,105%
13,Cc1oc2cc3oc(=O)c(CC(=O)N4CCCCC4)c(C)c3cc2c1C,73%
14,Cc1ccc(Cl)cc1NC(=O)Cn1c(=O)n(C(C)C)c(=O)c2oc3ccccc3c21,51%
15,CCC(=O)N1CCc2cc(CNC(=O)C(CC)c3ccccc3)ccc21 (stereo not drawn),92%
16,CN(C)c1ccc(C(CNC(=O)c2c(F)cccc2Cl)N2CCOCC2)cc1 (stereo not drawn),25% (active)
17,COc1ccccc1N1CCN(C(=O)c2c3c(nc4ccccc24)C(=O)N(C2CCCCC2)C3)CC1,94%
18,CCn1cc(S(=O)(=O)c2ccc(C)cc2)c(=O)c2cc(F)c(N3CCCCCC3)cc21,90%
19,COc1cc2c(=O)c(S(=O)(=O)c3ccc(F)cc3)cn(Cc3ccccc3C)c2cc1OC,55%
20,Cc1ccccc1Nc1sc(C(=O)c2ccccc2)c(N)c1S(C)(=O)=O,99%
21,O=c1c2sc3ccccc3c2n(Cc2ccc(F)cc2)c(=O)n1Cc1ccco1,79%
22,CSc1oc(-c2cccs2)nc1S(=O)(=O)c1ccc(Br)cc1,56%
23,CCc1ccc(CNC(=O)c2ccc(NC(=O)N3CC(C)Sc4ccccc43)cc2)cc1 (stereo not drawn),64%
24,CCOc1ccccc1NC(=O)CCNS(=O)(=O)c1cccc2nonc12,45% (active)

row,SMILES,survival
1,COc1ccc(-c2noc(CNC(=O)c3ccccc3Br)n2)cc1,51%
2,O=C(Nc1ccc(Br)cc1)c1cc(-c2cccs2)nc2ccccc12,83%
3,COC(=O)c1cc(NC(=O)c2ccc(-c3ccc(Cl)cc3Cl)o2)cc(C(=O)OC)c1,53%
4,CCOc1ccccc1NC(=O)c1c(NCc2ccc(C)o2)sc2c1CCCCC2,95%
5,Cc1ccc(C)c(Oc2nc3c(c(=O)n(C)c(=O)n3C)n2Cc2ccccc2)c1,32% (active)
6,CCOc1ccc(CCNc2ncnc3onc(-c4ccc(Cl)cc4)c23)cc1,76%
7,Cc1ccc(NC(=O)c2c(NC(=O)c3ccccc3Cl)sc3c2CCC3)cc1,160%
8,COc1ccc(CCNC(=O)c2ccc(Cn3c(=O)c4ccccc4n(CC(=O)C(C)(C)C)c3=O)cc2)cc1OC,86%
9,Cc1cc(C)cc(NC(=O)N2CCN(c3cc(-c4noc(C)n4)ccc3C)CC2)c1,87%
10,CCOc1ccc(C(=O)c2oc3ccccc3c2NC(=O)c2cc(=O)c3ccc(C)cc3o2)cc1,134%
11,CCOc1ccc(-c2cc(NC(=O)c3ccccc3)c(C(=O)OC)s2)cc1,94%
12,CN1CCN(C(=O)c2cnn(-c3cccc(Cl)c3)c2C2CCN(C(=O)OC(C)(C)C)CC2)CC1,95%
13,N#CCSc1nc(N)cc(N)n1,52% (active)
14,CC1CCN(C(=O)c2c(NC(=O)c3ccccc3F)sc3c2CCC(C(C)(C)C)C3)CC1 (stereo not drawn),-4% (active)
15,CCc1cccc(C)c1Nc1c(-c2ccc(F)cc2)nc2sccn12,35%
16,CCCCOC(=O)Cc1c(C)[nH]c(=O)[nH]c1=O,114%
17,Cc1cc(C)c(S(=O)(=O)NCC(c2ccco2)S(=O)(=O)c2cccs2)c(C)c1 (stereo not drawn),25% (active)
18,Cc1ccc(NC(=O)CSc2nccn2Cc2ccco2)cc1Cl,87%
19,O=C(CSc1nc2c(c(=O)[nH]1)CCCC2)Nc1ccccc1C(F)(F)F,58%
20,Cc1ccc(C(=O)NCc2nnnn2-c2ccc(C)c(C)c2)cc1,115%
21,Cc1csc2nc(-c3cccc(NC(=O)C(C)C)c3)cn12,73%
22,CC(NC(=O)c1ccc2c(c1)N(Cc1ccc(Cl)cc1)C(=O)CS2)c1ccccc1 (stereo not drawn),48% (active)
23,CCCOc1ccc(-c2nc3ccc(Br)cc3c(=O)o2)cc1,81%
24,Cc1cc(C)cc(OCCn2c(C3CC(=O)N(c4ccccc4Cl)C3)nc3ccccc32)c1 (stereo not drawn),85%

row,SMILES,survival
1,COC(=O)c1[nH]c2ccc(F)cc2c1N,98%
2,Cc1ccc(CNC(=O)CCC(=O)N2CC3CCCN3c3ccccc32)cc1 (stereo not drawn),83%
3,COc1ccc(CCNC(=O)CN(c2ccccc2OC)S(=O)(=O)c2ccc(C)cc2)cc1,71%
4,Cc1nc2nc(SCC(=O)NCc3ccccc3)nn2c(C)c1Cc1ccccc1,8% (active)
5,NNC1=NC2CS(=O)(=O)CC2S1 (stereo not drawn),56%
6,CCS(=O)(=O)N1CCc2cc(C(=O)NCc3ccccc3)ccc21,68%
7,Cc1ccc(-n2c(=O)c3c(C)c(C(=O)N(C)C)sc3n(Cc3ccccc3C)c2=O)cc1C,98%
8,Cc1nnc(NC(=O)c2nc(SCc3ccccc3F)ncc2Cl)s1,90%
9,O=C(NCC1CCCO1)C12CC3CC(CC(C3)C1)C2 (stereo not drawn),109%
10,Cc1cc(C)cc(NC(=O)C2CCN(S(=O)(=O)c3ccc4c(c3)oc(=O)n4C)CC2)c1,95%
11,Cc1ccc(CCNS(=O)(=O)c2ccc3c(c2)C(C(C)C)C(=O)N3)cc1 (stereo not drawn),116%
12,CCC(CC)C(=O)Nc1ccc(C(=O)OCc2cc(=O)n3nc(C4CC4)sc3n2)cc1,80%
13,COc1ccc(C2C(=O)N(C3CCC(C)CC3)CC(=O)N2C2CCCC2)cc1OC (stereo not drawn),-2% (active)
14,CCCCn1c(=NC(=O)C(C)(C)Oc2ccc(Cl)cc2)c(C(=O)OCC)cc2c(=O)n3ccccc3nc21,60%
15,Cc1cccc(NC(=O)CS(=O)(=O)c2cccc3nsnc23)c1,74%
16,Cc1ccc(Cl)cc1N1CCN(C(=O)COCc2cc(-c3ccc4c(c3)OCO4)on2)CC1,95%
17,O=C(NCc1ccc(Cl)cc1)C(=O)NCC(c1cccnc1)N1CCN(c2ccccc2)CC1 (stereo not drawn),47%
18,COc1ccc2c(c1)CC(C(=O)NCCCN1CCN(c3ccccc3F)CC1)CO2 (stereo not drawn),87%
19,Cc1cc(C)cc(NC(=O)CN(C)S(=O)(=O)c2ccc3c(c2)CCC(=O)N3)c1,90%
20,CCc1ccc(Cn2nnc(C(=O)Nc3ccc(C)cc3)c2N)cc1,133%
21,COc1ccc(NC(=O)c2nc(S(=O)(=O)Cc3ccc(C)cc3)ncc2Cl)cc1,32% (active)
22,CCOC(=O)c1cccc(NC(=O)CSc2nc3cc4ccccc4cc3[nH]2)c1,36% (active)
23,O=C(NCCc1ccccc1)C1CCN(c2ncnc3c2nc2n3CCCCC2)CC1,-2% (active)
24,CCOc1ccc(CCNC(=O)c2ccc(C)c(-n3c(C)nc4cccnc43)c2)cc1OCC,101%

row,SMILES,survival
1,Cc1nn2c(-c3ccco3)ccnc2c1-c1ccc(F)cc1,90%
2,C=C(C)Cn1c(SCC(=O)c2ccccc2)nc2sc3c(c2c1=O)CCCC3,69%
3,O=C(NC1CSCC1=O)c1ccccc1 (stereo not drawn),69%
4,CCN(c1ccccc1)S(=O)(=O)c1ccc(NC(=O)c2cc(=O)c3ccc(C)c(C)c3o2)cc1,64%
5,CCS(=O)(=O)c1oc(-c2ccc(F)cc2)nc1S(=O)(=O)c1ccc(Br)cc1,-5% (active)
6,Cc1cccc(NC(=O)c2c(NC(=O)c3ccco3)sc3c2CCC(C)C3)c1 (stereo not drawn),53%
7,CC(NC(=O)C1CCN(S(=O)(=O)Cc2ccccc2)CC1)c1ccccc1 (stereo not drawn),68%
8,CCN(CC)CCN(C(=O)c1ccc(C(=O)OC)cc1)c1nc2ccc(Cl)cc2s1,-4% (active)
9,Cn1ccc2cc(S(=O)(=O)N3CCC(C(=O)NCCc4ccccc4)CC3)ccc21,89%
10,CCOc1ccc(CCNc2ncnc3onc(C)c23)cc1OCC,71%
11,COc1ccc(N2CCN(C(=O)Cn3ncc4c3-c3cc(C)ccc3OC4)CC2)cc1,122%
12,Cc1ccc(NCc2ccccc2-c2nnc(-c3ccccc3Cl)o2)c(C)c1,83%
13,CCN(CC)c1ccc(NC(=O)Cn2ncc3c(C)n(Cc4ccccc4F)c(C)c3c2=O)c(C)c1,79%
14,Cc1nc(-c2ccc(S(=O)(=O)N3CCN(c4cccc(Cl)c4)CC3)cc2)co1,91%
15,CCc1ccccc1NC(=O)Cn1nnc(C(=O)NCc2cccs2)c1N,94%
16,O=C(Nc1cccc(C(F)(F)F)c1)c1cccnc1NCCO,77%
17,Cc1ccc(Cl)cc1N1CCN(C(c2ccc(F)cc2)c2nnc(-c3ccccc3)o2)CC1 (stereo not drawn),55%
18,CCc1ccc(C(=O)c2cn(CC(=O)Nc3ccc(Cl)cc3)c3cc4c(cc3c2=O)OCO4)cc1,146%
19,CCC(Oc1ccccc1)C(=O)Nc1nnc(S(=O)(=O)Nc2ccccc2)s1 (stereo not drawn),40% (active)
20,COCCCNC(=O)c1cc2c(=O)oc3ccc(C)cc3c2s1,68%
21,CS(=O)(=O)c1ccccc1-c1nnc(NC(=O)c2ccc3c(c2)OCCO3)o1,-4% (active)
